# Measured values as given in PubChem BioAssay (NCATS).
# Results filed as inconclusive are left out. A call without a number means that no potency is given here. The source made the active and inactive calls. Unless noted, the call rests on the fitted dose curve; in most records, active means well fitted curve in the direction sought with a large enough effect; inconclusive means small, poorly fitted or top-dose-only effect, or another doubt; inactive means no such curve, though single readings can be large; an effect the other way counts as inactive or inconclusive.
# What was measured:
# [1] = target: Mitogen-activated protein kinase 10 (Mus musculus) (UniProt Q61831); assay: JNK3 AlphaScreen Assay (AID 530; active means well fitted curve in either direction with a large enough effect, not every such curve was filed as active;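 further: kinase came from lysate of stimulated human HepG2 cells; signal reports phosphorylation of biotinylated GST-cJun 1-79 at Ser73 with 10 µM ATP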)
# In short: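 HepG2 lysate (IL-1b/TNFa pre-activated) + biotin-GST-cJun 1-79 + anti-pSer73 cJun; cpd titration, 15 min RT; ATP 10 uM start; Tris pH 7.6, MgCl2, DTT, vanadate; beads in EDTA buffer; AlphaScreen.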
# [2] = target: Cytochrome P450 3A4 (Homo sapiens) (UniProt P08684); assay: qHTS Assay for Activators of Cytochrome P450 3A4 (AID 885); further: nearly all actives have a fitted effect of over 65% in size
# In short: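 Luminescent readout of luciferin formed from 25 uM Luciferin-PPXE (KM level) by 20 nM CYP3A4 in 200 mM KPO4, with 60 min NADPH-driven reaction at room temperature after 10 min compound exposure. Ketoconazole (57 uM) defined 100% inhibition.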
# [3] = system: CP192; assay: qHTS profiling for inhibitors of Plasmodium falciparum proliferation (AID 504749); further: nearly all actives have a fitted effect of over 60% in size; further: potency means the concentration at half of the fitted maximal effect; details: P. falciparum in erythrocytes, SYBR Green DNA, 72 h; series mostly up to 12.8 µM
# In short: (§1)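 SYBR Green fluorescence (ex 485 nm, em 535 nm) reports parasite DNA after 72 h compound exposure of infected red cells at 0.3% parasitemia, 2.5% hematocrit; signal normalized to 0.29 uM artemisinin and vehicle wells.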
# [4] = system: CP211; assay: as above; details: P. falciparum in erythrocytes, SYBR Green DNA, 72 h; series mostly up to 12.8 µM
# In short: as §1
# [5] = system: CP247; assay: as above; details: P. falciparum in erythrocytes, SYBR Green DNA, 72 h; series mostly up to 12.8 µM
# In short: as §1
# [6] = system: CP260; assay: as above; details: P. falciparum in erythrocytes, SYBR Green DNA, 72 h; series mostly up to 12.8 µM
# In short: as §1
# [7] = system: CP297; assay: as above; details: P. falciparum in erythrocytes, SYBR Green DNA, 72 h; series mostly up to 12.8 µM
# In short: as §1
# [8] = system: AA1029; assay: as above; details: P. falciparum in erythrocytes, SYBR Green DNA, 72 h; series mostly up to 12.8 µM
# In short: as §1
# [9] = system: CP185; assay: as above; details: P. falciparum in erythrocytes, SYBR Green DNA, 72 h; series mostly up to 12.8 µM
# In short: as §1
# [10] = system: CP194; assay: as above; details: P. falciparum in erythrocytes, SYBR Green DNA, 72 h; series mostly up to 12.8 µM
# In short: as §1
# [11] = system: CP256; assay: as above; details: P. falciparum in erythrocytes, SYBR Green DNA, 72 h; series mostly up to 12.8 µM
# In short: as §1
# [12] = system: CP265; assay: as above; details: P. falciparum in erythrocytes, SYBR Green DNA, 72 h; series mostly up to 12.8 µM
# In short: as §1
# [13] = system: CP291; assay: as above; details: P. falciparum in erythrocytes, SYBR Green DNA, 72 h; series mostly up to 12.8 µM
# In short: as §1
# [14] = system: P93_24; assay: as above; details: P. falciparum in erythrocytes, SYBR Green DNA, 72 h; series mostly up to 12.8 µM
# In short: as §1
# [15] = system: PC26; assay: as above; details: P. falciparum in erythrocytes, SYBR Green DNA, 72 h; series mostly up to 12.8 µM
# In short: as §1
# [16] = system: TAB109; assay: as above; details: P. falciparum in erythrocytes, SYBR Green DNA, 72 h; series mostly up to 12.8 µM
# In short: as §1
# [17] = system: PAD; assay: as above; details: P. falciparum in erythrocytes, SYBR Green DNA, 72 h; series mostly up to 12.8 µM
# In short: as §1
# [18] = system: ICS; assay: as above; details: P. falciparum in erythrocytes, SYBR Green DNA, 72 h; series mostly up to 12.8 µM
# In short: as §1
# [19] = system: P94_40; assay: as above; details: P. falciparum in erythrocytes, SYBR Green DNA, 72 h; series mostly up to 12.8 µM
# In short: as §1
# [20] = system: TAB165; assay: as above; details: P. falciparum in erythrocytes, SYBR Green DNA, 72 h; series mostly up to 12.8 µM
# In short: as §1
# Chain of Cytochrome P450 3A4 (Homo sapiens) (P08684 whole entry, looked up): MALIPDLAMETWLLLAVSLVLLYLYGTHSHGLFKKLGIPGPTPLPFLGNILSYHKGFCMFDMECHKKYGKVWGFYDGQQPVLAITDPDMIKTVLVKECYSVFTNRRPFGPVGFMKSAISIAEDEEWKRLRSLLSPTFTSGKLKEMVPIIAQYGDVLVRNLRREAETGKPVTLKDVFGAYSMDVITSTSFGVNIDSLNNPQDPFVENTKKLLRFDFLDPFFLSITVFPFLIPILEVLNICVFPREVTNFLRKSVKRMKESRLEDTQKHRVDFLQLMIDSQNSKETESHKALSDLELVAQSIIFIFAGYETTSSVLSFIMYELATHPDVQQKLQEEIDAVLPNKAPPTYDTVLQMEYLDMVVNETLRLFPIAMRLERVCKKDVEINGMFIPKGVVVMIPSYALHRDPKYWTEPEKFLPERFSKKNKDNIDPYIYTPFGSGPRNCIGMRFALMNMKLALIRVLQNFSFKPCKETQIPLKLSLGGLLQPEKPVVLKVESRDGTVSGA
Compound,Potency [1],Potency [2],Potency [3],Potency [4],Potency [5],Potency [6],Potency [7],Potency [8],Potency [9],Potency [10],Potency [11],Potency [12],Potency [13],Potency [14],Potency [15],Potency [16],Potency [17],Potency [18],Potency [19],Potency [20]
CCN1CCC[C@@H](OC(=O)C(c2ccccc2)c2ccccc2)C1,inactive,inactive,inactive,inactive,inactive,inactive,inactive,–,–,–,–,–,–,–,–,–,–,–,–,–
COC(=O)C1=C(C)NC(C)=C(C(=O)OCCN(C)Cc2ccccc2)[C@H]1c1cccc([N+](=O)[O-])c1,inactive,–,–,–,–,–,–,–,–,–,–,–,–,–,–,–,–,–,–,–
NCCC(=O)N[C@@H](Cc1cnc[nH]1)C(=O)O,inactive,–,–,–,–,–,–,–,–,–,–,–,–,–,–,–,–,–,–,–
CCC(C)(C)C(=O)O[C@@H]1C[C@H](C)C=C2C=C[C@H](C)[C@@H](CC[C@H]3C[C@@H](O)CC(=O)O3)[C@H]21,inactive,–,inactive,inactive,inactive,inactive,inactive,inactive,inactive,inactive,inactive,inactive,inactive,inactive,inactive,inactive,–,–,–,–
CCO[C@H]1O[C@@H]([C@H](COCc2ccccc2)OCc2ccccc2)[C@@H](OCc2ccccc2)[C@H]1O,inactive,–,inactive,inactive,inactive,inactive,inactive,inactive,inactive,inactive,–,inactive,inactive,–,–,inactive,inactive,–,–,–
C[C@]12CCC(=O)C=C1CCC1C2C(=O)C[C@]2(C)C1CC[C@]2(O)C(=O)CO (some centres undefined),–,–,inactive,inactive,inactive,inactive,inactive,inactive,inactive,inactive,inactive,inactive,inactive,inactive,inactive,inactive,inactive,inactive,inactive,inactive
CC1(C)S[C@H]2C(NC(=O)[C@@H](N)c3ccc(O)cc3)C(=O)N2[C@@H]1C(=O)O (some centres undefined),–,–,inactive,inactive,inactive,inactive,inactive,inactive,inactive,inactive,inactive,inactive,inactive,inactive,inactive,inactive,inactive,inactive,inactive,inactive
CCC(C)C(=O)OC1CC(O)C=C2C=CC(C)C(CCC(O)CC(O)CC(=O)O)C21 (centres undefined),–,–,inactive,inactive,inactive,inactive,inactive,inactive,inactive,inactive,inactive,inactive,inactive,inactive,inactive,inactive,inactive,inactive,inactive,inactive
CC1(C)OC2CC(=O)OC[C@@]23C1CC(=O)[C@]1(C)C3CC[C@@]2(C)C(c3ccoc3)OC(=O)C3O[C@@]321 (some centres undefined),–,–,inactive,inactive,inactive,inactive,inactive,inactive,inactive,inactive,inactive,inactive,inactive,inactive,inactive,inactive,inactive,inactive,inactive,inactive
CC(=O)[C@]1(O)CCC2C3C=C(Cl)C4=CC(=O)C5CC5[C@@]4(C)C3CC[C@]21C (some centres undefined),–,–,inactive,inactive,–,inactive,inactive,inactive,inactive,inactive,inactive,inactive,inactive,inactive,inactive,inactive,inactive,inactive,inactive,inactive
COC1OC(CO)C(OC2OC(C(=O)O)C(OC3OC(COS(=O)(=O)O)C(OC4OC(C(=O)O)C(OC5OC(CO)C(OC6OC(C(=O)O)C(OC7OC(COS(=O)(=O)O)C(OC8OC(C(=O)O)=C[C@H](O)C8OS(=O)(=O)O)C(O)C7NC(C)=O)[C@@H](O)C6O)C(O)C5NC(C)=O)[C@@H](O)C4O)C(O)C3NC(C)=O)[C@@H](O)C2O)C(O)C1NC(C)=O (some centres undefined),–,–,inactive,inactive,–,–,inactive,–,–,inactive,–,–,inactive,–,–,–,–,12.6 µM (active),–,–
OCC1OC(n2cnc3c(=S)nc[nH]c32)C(O)C1O (centres undefined),–,–,inactive,inactive,inactive,inactive,inactive,inactive,inactive,inactive,inactive,inactive,inactive,inactive,inactive,inactive,inactive,inactive,inactive,inactive
CCC(=O)O[C@@]1(C(=O)CCl)C(C)CC2C3CCC4=CC(=O)C=C[C@@]4(C)[C@]3(F)C(O)C[C@]21C (some centres undefined),–,inactive,–,–,–,10 µM (active),–,10 µM (active),–,15.1 µM (active),–,–,–,7.94 µM (active),10.7 µM (active),11.2 µM (active),7.94 µM (active),10 µM (active),11.2 µM (active),–
COC1CC(O[C@H]2/C(C)=C/CC3CC(C[C@]4(CCC(C)C(C5CCCCC5)O4)O3)OC(=O)[C@H]3C=C(C)/C(=N/O)C4OC/C(=C\C=C\[C@@H]2C)[C@@]43O)OC(C)C1O (some centres undefined),–,–,inactive,inactive,–,–,–,–,–,inactive,–,–,inactive,–,inactive,–,–,12.6 µM (active),–,–
COc1ccc(-c2cc(=O)c3c(O)cc(O[C@H]4OC(COC5OC(C)C(O)C(O)[C@H]5O)C(O)C(O)C4O)cc3o2)cc1O (some centres undefined),–,–,inactive,inactive,inactive,inactive,inactive,inactive,inactive,inactive,inactive,inactive,–,inactive,inactive,inactive,inactive,inactive,inactive,inactive
CCC1OC(=O)C(C)[C@@H](O[C@H]2C[C@@](C)(OC)C(O)C(C)O2)C(C)[C@@H](O[C@@H]2OC(C)CC(N(C)C)C2O)[C@@](C)(O)CC(C)C(=O)[C@@H](C)C(O)[C@]1(C)O (some centres undefined),–,inactive,inactive,inactive,inactive,inactive,inactive,inactive,inactive,inactive,inactive,inactive,inactive,inactive,inactive,–,inactive,inactive,inactive,inactive
CC(C)=CCC[C@](C)(O)C1CC=C(C)CC1 (some centres undefined),–,–,inactive,inactive,inactive,inactive,inactive,inactive,inactive,inactive,inactive,inactive,inactive,inactive,inactive,inactive,inactive,inactive,inactive,inactive
